In PubChem BioAssay (EPA / NIEHS) one finds outcome and AC50 data, which are given here for 40 compounds.

Activity calls are given as the source filed them. The calls were made as follows: active = hit-call score of the fitted dose curve at least 0.9, where 1 is the maximum; inactive = score below 0.9.

Read-out in this experiment: solute carrier (SLC22A1), SLC22A1 (gene 6580)
Kind of experiment: LTEA_HepaRG_SLC22A1: Life Technologies and Expression Analysis (LTEA) Assay for solute carrier (SLC22A1) using HepaRG (AID 2283524).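 As to AC50: TaqMan qRT-PCR normalized to ACTB GAPDH and POLR2A housekeeping genes.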 Conditions: mRNA level, 48 h; actives raise or lower the signal. The method, then: LTEA_HepaRG is a cell based, multiplexed-readout assay that uses HepaRG, a human liver cell line, with measurements taken at 48 hours after chemical dosing on a 96-well plate.LTEA_HepaRG_SLC22A1 is one of 102 assay component(s) measured in the LTEA HepaRG cell culture assay. It is a marker of NR mediated transport.Data from the assay component LTEA_HepaRG_SLC22A1 was analyzed into 1 endpoint. This assay endpoint, LTEA_HepaRG_SLC22A1, was analyzed with bidirectional fitting relative to DMSO as the negative control and baseline of activity. Using a type of inducible reporter, measures of mRNA induction for gain or loss-of-signal activity can be used to understand regulation of transcription factor activity. To generalize the intended target to other relatable targets, this assay endpoint is annotated to the transporter intended target family, where the subfamily is organic cation transporter.
A total of 1060 chemcials from the ToxCast library were tested in eight-point concentration-response experiments. Cell culture and cytotoxicity assays were conducted at Thermo Fisher Scientific's Custom Services facility (Madison, WI). A single lot of human HepaRG cells (Thermo Fisher Scientific, Frederick, MD) was used for the cell culture experiments. 96-well format collagen type I coated plates of human HepaRG cells were prepared using established methods. Briefly, cryopreserved HepaRG cells were thawed, plated at a density of approximately 100,000 cells/well in HepaRG Thaw, Plate, and General Purpose media (HPRG770, Thermo Fisher Scientific), and incubated for 48 hours. 0.5% DMSO was selected as vehicle control to balance the requisite need of DMSO in HepaRG cultures to maintain differentiation (for example, baseline metabolism, proportions of hepatocytes vs. cholangiocytes), while enabling further hepatic receptor pathway activation (for example, PXR and CAR) in response to chemical exposure. 48 hours after plating, the culture medium was replaced with HepaRG Serum-Free Incudtion Media. Cells were exposed to each test chemical in duplicate and maintained in CO2 incubators for another 48 hours. Chemical plates were thawed to room temperature and 200x concentrations of treatment groups were prepared. 8-point conentration-reponse curves were made with the highest exposure at 100 uM, followed by half-log dilutions, all in 0.5% DMSO. Each test plate contained variouse controls, induction positive controls (1mM phenobarbital), cytotoxicity positive controls ([…] aflatoxin B1), vehicle controls (0.5% DMSO), and total lysis controls (0.5% DMSO). Cell morphology images were taken using an Essen IncuCyte FLR automated microscope, with six 96-well plates imaged in about 24 minutes. Images were captured and exported and JPEG files. Spent culture media was transfered to black-well plates for the LDH assay, and remaining media was sorted at -80 C for later use. Cells were treated with RLT buffer and frozen until shipped for gene expression analysis. Total RNA was isolated from the cell suspension in 75 uL of Buffer RLT (Qiagen, Germantown, MD 20874) by Quintiles/Expression Analysis (Durham, NC) using a custom isolation procedure. Total RNA from each plate well was transferred to a preamplification plate. Fluidigm's 96.96 Dynamic ArrayTM (Fluidigm, Amsterdam, the Netherlands) technology was used for gene expression analyses by quantitative reverse transcription polymerase chain reaction (qRT-PCR, performed by Quintiles/Expression Analysis, Durham, NC)89. Standard TaqManTM Assays (Applied Biosystems/ThermoFisher Scientific, Foster City, CA) were used to assess the expression of 93 genes selected based on their selectivity and sensitivity to important hepatic receptors known to be modulated by environmental chemicals; importance in human hepatocyte functionality; and hepatotoxicity. […]
On to `CN(C)c1ccccc1`, for which the call was inactive. By AC50 is commonly meant the concentration at which the activity in the assay is half-maximal. In the case of `CCNS(=O)(=O)C(F)(F)C(F)(F)C(F)(F)C(F)(F)C(F)(F)C(F)(F)C(F)(F)C(F)(F)F`, the AC50 was 40.5 µM (active).

As to `CCCCOC(=O)c1ccccc1C(=O)OCc1ccccc1`, the compound was called inactive.

Take `CCCCCCCCCCCCCN1CC(C)OC(C)C1` (stereo not given): the compound was classed as inactive. Turning to `Oc1ccccc1Cl`, the compound was classed as inactive. On to `CCOC(=O)[C@]1(c2ccccc2)Oc2ccccc2[C@@H]1N`, for which the half-maximal activity concentration (AC50) was 84.2 µM (active). On to `C1=Cc2cccc3cccc1c23`, for which the outcome was inactive. In the case of `Clc1ccc(Cl)c(Cl)c1`, the AC50 was 20 µM (active). As for `C=CCc1ccc2c(c1)OCO2`, the outcome was inactive. Take `O=C(Oc1ccc(Br)cc1)N1CCN2CCC1CC2`: the call was inactive. For the compound `CC(C)(C)OOC(=O)c1ccccc1`, the result was inactive. As for `CCCCCOC(=O)c1ccccc1C(=O)OCCCCC`, the call was inactive. Still for that read-out and setting: the value for `CN(C)[C@@H]1C(=O)C(C(N)=O)=C(O)[C@@]2(O)C(=O)C3=C(O)c4c(O)cccc4[C@@](C)(O)[C@H]3C[C@@H]12` was “inactive”; that for `O=[N+]([O-])C(Br)(CO)CO` was “inactive”.

Take `O=Cc1ccco1`: the call was inactive. For `CCCSC(=O)N(CCC)CCC`, the result was inactive. For the compound `Nc1ccc(Oc2ccc(N)cc2)cc1`, the call was inactive.

For the compound `O=C(Nc1ccccc1)c1ccccc1I`, the AC50 is 31.1 µM (active). In the case of `CC(C)N(Cc1ccccc1)C(=O)C(C)(C)C`, the compound was called inactive.

As for `CC(C)(O)c1cnn2c(-c3ccc(F)c(-c4c(F)cccc4C#N)c3)cnc2n1`, the concentration at half-maximal activity (AC50) is 9.92 µM (active). Turning to `CS(=O)(=O)NC(=O)c1cc(Oc2ccc(C(F)(F)F)cc2Cl)ccc1[N+](=O)[O-]`, the compound was called inactive. Same read-out and setting: the value for `O=C1CCCO1` was “inactive”; that for `c1ccc2c(c1)-c1cccc3cccc-2c13` was “inactive”. `CCCCCCCCOC(=O)c1ccc(C(=O)OCCCCCCCC)c(C(=O)OCCCCCCCC)c1`: the result was inactive. The same measure, in the same setting: to `O=P(OCCCl)(OCCCl)OCCCl` belongs “inactive”; to `Clc1ccc(C(c2ccc(Cl)cc2)C(Cl)(Cl)Cl)cc1`, “inactive”; to `OCCOCCO`, “inactive”. Regarding `CCN(CC)N=O`, the call was inactive. Regarding `CN(C)C(=O)Nc1ccc(Cl)cc1`, the compound was classed as inactive.

Turning to `CCC(C)c1ccc(O)cc1` (stereo not given), the result was inactive. Consider `CC(C)(OOC(C)(C)c1ccccc1)c1ccccc1`, for which the compound was called inactive. On the same count and under the same terms, to `ClC1=C(Cl)C2(Cl)C3C(Cl)C=CC3C1(Cl)C2(Cl)Cl` (stereo not given) belongs “inactive”. As for `Cc1cc(N=Nc2ccccc2C)ccc1N`, the AC50 is 4.83 µM (active). Turning to `Cc1ccc(N=C=O)cc1N=C=O`, the AC50 was 30.6 µM (active). Regarding `CCCCCCCCn1sccc1=O`, the AC50 was 78.4 µM (active). `CC(C)(C)C(O)(CCc1ccc(Cl)cc1)Cn1cncn1` (stereo not given): the AC50 was 73.2 µM (active). With `c1ccc(C2CO2)cc1` (stereo not given), the outcome was inactive. With `CCOc1cccc(C2(N3CCN(c4ccccc4)CC3)CCC(C)CC2)c1` (stereo not given), the compound was called inactive. In the case of `[As]#[In]`, the result was inactive. Turning to `ClC1=C(Cl)[C@]2(Cl)[C@H]3[C@H]([C@@H]4C=C[C@H]3C4)[C@@]1(Cl)C2(Cl)Cl`, the half-maximal activity concentration (AC50) was 9.92 µM (active).
